± gives the standard deviation of the averaged measurements. In all, about 4,100 sequences were measured (“relative kcat/Km (krel) vs genomic leader AAAGAU”: median about 1.7, highest 2% from about 6.5 on). Only a selection was taken, and the highest values are over-represented in it overall.
Target: T1, E. coli RNase P holoenzyme (M1 P RNA + rnpA protein) (UniProt P0A7Y8)
T1 sequence: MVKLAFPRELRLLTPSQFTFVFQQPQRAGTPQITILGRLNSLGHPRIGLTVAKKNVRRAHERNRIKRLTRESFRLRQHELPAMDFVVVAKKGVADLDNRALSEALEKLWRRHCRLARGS
Assay: relative kcat/Km (krel) vs genomic leader AAAGAU (relative (reference leader = 1)); higher = faster RNase P cleavage
Method: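 HTS-Kin: a pool of ptRNA-Met (21C construct) with all 4096 combinations of 5' leader nucleotides N(-6) to N(-1) was processed in vitro by E. coli RNase P (P RNA + rnpA/C5 protein) under multiple-turnover conditions at 37 C, pH 8, 17.5 mM MgCl2. Residual substrate was Illumina-sequenced at several fractions reacted, and relative kcat/Km (krel) was computed by internal competition kinetics, calibrated to the genomic leader (AAAGAU = 1). The listed hexamer is the varied N(-6)..N(-1) leader (DNA letters), and it sits between a fixed 5' stem-loop flank (GCAUGCACGAAAGUGCGUGCUAUGAA) and the mature tRNA-Met starting GGCUACGUAGCUCAGUUGG. Two technical replicates are averaged.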

[1] = fraction of substrate reacted: ~9-10% (9.79% repeat 1, 9.1% repeat 2)
[2] = fraction of substrate reacted: ~13-16% (15.68% repeat 1, 13.17% repeat 2)
[3] = fraction of substrate reacted: ~26-29% (28.66% repeat 1, 26.4% repeat 2)

Row | Sequence | relative kcat/Km [1] | relative kcat/Km [2] | relative kcat/Km [3]
1 | TACTAC | 5.21 ± 2 | 6.73 ± 1.9 | 9.59 ± 4
2 | AATTGA | 2.34 ± 0.47 | 3.16 ± 0.37 | 4.64 ± 1.2
3 | GACAGA | 3.09 ± 0.71 | 4.59 ± 1.2 | 6.53 ± 2.4
4 | TTTCTC | 2.12 ± 0.99 | 2.29 ± 0.41 | 2.91 ± 0.93
5 | CGTTAC | 3.84 ± 0.72 | 5.28 ± 1.9 | 7.82 ± 2.9
6 | CACGAA | 4.26 ± 1.8 | 6 ± 1.6 | 7.87 ± 2.6
7 | AACTCC | 3 ± 2.2 | 3.3 ± 0.49 | 4.38 ± 1.3
8 | TTCGCA | 4.21 ± 0.84 | 6.08 ± 1.7 | 8.75 ± 3.8
9 | GGTTAC | 0.591 ± 0.54 | 1.09 ± 0.22 | 2.13 ± 0.98
10 | GTGCAC | 1.19 ± 0.29 | 1.29 ± 0.18 | 1.98 ± 0.6
11 | CTCGAA | 4.31 ± 0.54 | 6.4 ± 1.7 | 8.12 ± 3.5
12 | TACGCA | 2.71 ± 1.7 | 4.27 ± 0.58 | 6.64 ± 3.4
13 | TGCTAG | 1.97 ± 1.5 | 1.376 ± 0.0054 | 2.44 ± 0.12
14 | GTCGCA | 4.66 ± 1.2 | 5.5 ± 1.6 | 7.77 ± 3.1
15 | TCCAGG | – | – | 2.14 ± 0.84
16 | TTCAGC | 5.19 ± 1.6 | 6.48 ± 1.2 | 9.03 ± 3.9
17 | CAAAAA | 1.14 ± 0.13 | 0.985 ± 0.72 | 2.42 ± 0.98
18 | ATCTTC | 3.23 ± 1.1 | 4.36 ± 0.71 | 6.11 ± 2.2
19 | GCAAAT | 2.24 ± 0.9 | 2.01 ± 0.39 | 1.93 ± 0.58
20 | ACATCG | 1.31 ± 1.1 | – | 1.61 ± 0.095
21 | CCCCCT | 2.27 ± 1.8 | 1.25 ± 0.29 | 1.95 ± 0.15
22 | ACCCGC | 3.03 ± 1.8 | 3.51 ± 0.3 | 4.87 ± 1.5
23 | GTTTGC | 2.91 ± 0.62 | 3.18 ± 0.81 | 5.13 ± 1.9
24 | AACAAC | 2.99 ± 0.85 | 3.22 ± 0.17 | 4.45 ± 1.8
25 | TGTTAT | 3.17 ± 1.4 | 4.69 ± 0.22 | 6.81 ± 2.8

Row | Sequence | relative kcat/Km [1] | relative kcat/Km [2] | relative kcat/Km [3]
26 | CAAAGG | 0.345 ± 0.3 | – | –
27 | ATCGAA | 3.16 ± 0.35 | 5.71 ± 1.4 | 8.19 ± 3.6
28 | AGTATT | 2.4 ± 0.68 | 3.14 ± 0.3 | 4.91 ± 2.2
29 | CCCTCT | 2.96 ± 0.6 | 3.23 ± 0.81 | 3.9 ± 0.73
30 | TTCGTC | 3.53 ± 1.4 | 4.55 ± 1 | 6.81 ± 3.2
31 | AATACA | 1.91 ± 0.78 | 1.7 ± 0.041 | 2.02 ± 0.66
32 | GGCACT | 1.99 ± 1.6 | 1.75 ± 0.28 | 2.89 ± 1.2
33 | ATGCAG | – | 0.709 ± 0.22 | 0.668 ± 0.4
34 | GATCAC | 2.93 ± 0.77 | 4.27 ± 1.3 | 5.26 ± 2.1
35 | CCCAAT | 2.73 ± 0.86 | 3.48 ± 0.28 | 5.27 ± 1.6
36 | TCGGGC | – | – | 1.18 ± 0.74
37 | GACACG | – | 1.39 ± 0.034 | 2.6 ± 0.37
38 | CTATAG | 2.47 ± 1.2 | 1.823 ± 0.012 | 3.4 ± 0.44
39 | CTCAGA | 4.71 ± 1.4 | 5.99 ± 1 | 8.03 ± 2.7
40 | CTACGT | 0.396 ± 0.012 | 0.978 ± 0.12 | 1.13 ± 1.1
41 | GCTGAT | 1.1 ± 0.57 | 1.1 ± 0.49 | 0.636 ± 0.14
42 | GGACAA | 0.879 ± 0.43 | 1.34 ± 0.47 | 2.59 ± 0.96
43 | TATACC | 1.83 ± 0.44 | 2.35 ± 0.29 | 2.84 ± 1.4
44 | CTTTAG | 2.44 ± 1.3 | 2.14 ± 0.24 | 3.51 ± 0.57
45 | TACTTG | – | 0.792 ± 0.45 | 2.68 ± 1.1
46 | TTCTGG | 0.949 ± 0.38 | 0.819 ± 0.094 | 1.66 ± 0.46
47 | GTCGGA | – | 1.67 ± 1.1 | 1.51 ± 1.2
48 | CACAGT | – | – | 1.95 ± 1.9
49 | GTCAGC | 4.18 ± 1.7 | 5.29 ± 0.92 | 7.22 ± 2.9
50 | ACCTAG | 2.77 ± 2.8 | 2.93 ± 0.56 | 4.27 ± 0.99

Row | Sequence | relative kcat/Km [1] | relative kcat/Km [2] | relative kcat/Km [3]
51 | CACAGA | 3.95 ± 0.46 | 4.77 ± 2 | 7.2 ± 2.4
52 | CCACCC | 2 ± 0.12 | 1.27 ± 0.51 | 2.49 ± 0.73
53 | GGCCTC | 1.28 ± 0.39 | 0.933 ± 0.5 | 1.94 ± 0.76
54 | GGGATG | 0.585 ± 0.41 | – | 0.779 ± 0.15
55 | CACTCT | 3.97 ± 1.4 | 4.52 ± 0.75 | 6.37 ± 2.3
56 | AACAAG | – | 1.32 ± 0.57 | 3.26 ± 0.69
57 | ATGAAG | 0.588 ± 0.19 | 0.919 ± 0.16 | 1.85 ± 0.42
58 | TGCCGA | 2.99 ± 0.37 | 2.99 ± 1.4 | 4.69 ± 1.9
59 | ATCCTA | 3.22 ± 1.7 | 3.39 ± 0.28 | 4.55 ± 1.7
60 | AAGAAT | 2.06 ± 0.33 | 1.89 ± 0.36 | 3.17 ± 1.4
61 | TACCGA | 2.83 ± 0.7 | 4.89 ± 1.1 | 7.04 ± 2.7
62 | ACCGTA | 2.19 ± 0.39 | 2.54 ± 0.21 | 4.07 ± 1.4
63 | ATAACT | 1.28 ± 0.37 | 1.21 ± 0.2 | 1.79 ± 0.75
64 | GAAACG | – | – | 0.784 ± 0.096
65 | CGCCAT | 3 ± 0.35 | 4.6 ± 1.3 | 6.07 ± 2.5
66 | ATGACA | 1.94 ± 1.6 | 1.85 ± 0.61 | 2.06 ± 0.28
67 | CGCCGT | 0.516 ± 0.5 | – | 1.06 ± 0.75
68 | ACAGCG | – | – | 1.17 ± 0.16
69 | GTGCCC | 1.01 ± 0.23 | 0.583 ± 0.44 | 1.13 ± 0.088
70 | GACTTA | 3.03 ± 0.62 | 4.15 ± 0.96 | 5.78 ± 2.2
71 | TATCGA | 3.95 ± 1.2 | 4.7 ± 0.84 | 6.39 ± 2.6
72 | AACTAG | 3.36 ± 2.5 | 2.8 ± 0.61 | 3.95 ± 1.3
73 | GGGGCC | 0.798 ± 0.048 | 0.576 ± 0.47 | 0.579 ± 0.14
74 | ATATAC | 3.5 ± 2.1 | 3.99 ± 0.01 | 6.02 ± 2.1
75 | TGGGAA | – | 1.31 ± 0.98 | 1.24 ± 0.69

Row | Sequence | relative kcat/Km [1] | relative kcat/Km [2] | relative kcat/Km [3]
76 | CCGGTA | 1.49 ± 0.78 | 1.25 ± 0.69 | –
77 | CCATCT | 2.12 ± 1.5 | 1.53 ± 1.1 | 2.64 ± 0.42
78 | TTGCTA | 2.11 ± 1.3 | 1.43 ± 0.11 | 2.24 ± 0.7
79 | AGTTAA | 3.63 ± 1.5 | 5.9 ± 0.68 | 7.15 ± 2.6
80 | TTCTAC | 5.32 ± 1.5 | 7.7 ± 1.3 | 10.6 ± 4.4
81 | TTGCAG | – | – | 1.37 ± 0.19
82 | ACCGAA | 3.81 ± 1.6 | 4.31 ± 1 | 6.81 ± 3
83 | GATTAC | 2.65 ± 0.6 | 4.2 ± 0.47 | 6.1 ± 2.1
84 | AACGCG | 1.32 ± 0.5 | 0.857 ± 0.52 | 1.47 ± 0.078
85 | GTCCTC | 3.46 ± 0.61 | 4.33 ± 0.75 | 6.46 ± 3
86 | CGTTAG | 2.87 ± 1.6 | 2.22 ± 0.3 | 4 ± 1.2
87 | TCCTAG | 2.56 ± 0.72 | 3.4 ± 0.46 | 6.01 ± 2.7
88 | CTATAT | 4.48 ± 1.6 | 5.55 ± 0.85 | 7.37 ± 2.9
89 | CAGCGC | 1.95 ± 0.83 | 1.4 ± 0.14 | 2.09 ± 0.64
90 | ATTTTT | 2.48 ± 0.92 | 2.63 ± 0.22 | 3.89 ± 1.3
91 | TTCGAC | 5.66 ± 1.9 | 7.11 ± 1.7 | 10.2 ± 4.3
92 | GCGGAG | – | – | 0.583 ± 0.36
93 | CCGCCT | 1.45 ± 0.15 | – | 1.54 ± 0.38
94 | TTCCTG | – | – | 1.68 ± 1.1
95 | ACTTTA | 1.56 ± 0.72 | 1.89 ± 0.44 | 2.18 ± 0.5
96 | TTCAGT | – | 2.35 ± 1.7 | 3.37 ± 2.9
97 | ATAAGA | 1.69 ± 0.23 | 2.23 ± 0.39 | 3.63 ± 1.3
98 | TTCGAG | – | 1.96 ± 0.07 | 4.8 ± 1
99 | TTCCGT | – | 2.19 ± 1.9 | 2.5 ± 1.8
100 | GTCTAT | 5.93 ± 2.3 | 6.62 ± 1.5 | 9.91 ± 4.4

— the supplement of paper PMC9433436
